This is a sample that favours compounds with a hit; in the whole collection about 8% have one here.
TSHR antag: Antagonists of the Thyroid Stimulating Hormone Receptor: HTS campaign; activity change, negative = inhibition, % at 11.5 µM; Thyrotropin receptor (Homo sapiens), P16473; TSHR-expressing cells, TSH-stimulated cAMP HTRF, 2 h; active compounds read low; actives 0.2% (n = 330,000);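 active = activity change below a set negative limit, meaning inhibition stronger than a set level, cut at about -70% in these data; inconclusive = activity change between two set negative limits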
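TSHR-expressing cells were treated with compounds, then stimulated with TSH at EC80 (4nM final) for 2 hours at 37 deg C. Cellular cAMP was measured by HTRF competition between lysate cAMP and cAMP-d2 for a cryptate-labelled anti-cAMP antibody.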
ELG1 repair inh: qHTS screen for small molecules that inhibit ELG1-dependent DNA repair in human embryonic kidney (HEK293T) cells expressing luciferase-tagged ELG1. HEK293T ELG1-luciferase reporter, luminescence, 16 h; DNA damage induced by 5-fluorouridine. Potency, µM (highest dose often 46.1 µM), inactives show top-dose activity change, negative = inhibition, actives largely listed as inhibitors. actives 2.3% (n = 330,000). AID 504467, 2011; also: potency is read from the fitted curve at half-maximal effect; nearly all actives have a fitted effect of over 55% in size
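5-Fluorouridine DNA damage + compound/DMSO, 2,000 cells/well, 16 h, 37 °C/5% CO2. ONE-Glo, 30 min RT, luminescence. Readout = decrease in reporter signal.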
VP16 counter: VP16 counterscreen qHTS for inhibitors of ROR gamma transcriptional activity. Drosophila S2 Gal4-VP16 UAS-luciferase, luminescence, 20 h. AID 2546, 2010. actives 3.5% (n = 310,000). Potency, µM (titrated, usually from 53.6 µM), without a hit: top-dose activity, negative = inhibition, usual class: inhibitors;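 also: Gal4-VP16 expression switched on by copper sulfate through the metallothionein promoter; potency is read from the fitted curve at half-maximal effect; nearly all actives have a fitted effect of over 50% in size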
Coupling enz: qHTS Assay for Inhibitors of Fructose-1,6-bisphosphate Aldolase from Giardia Lamblia: Coupling assay counterscreen; coupling enzyme system counterscreen, AmpLite Red fluorescence; activity change, negative = inhibition, % at 58.2 µM, hits read low; actives 0.67% (n = 290,000); AID 2472, 2010; in the data active = activity change below about -30%
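Coupling enzymes only (glyceraldehyde-3-phosphate) + compound, at 57.5 uM final, 10 min RT; add substrate/coupling/AmpLite Red mix, 20 min RT; fluorescence ex 525/em 598 nm. Actives flag coupling-system interference.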
RORgamma inh: qHTS for inhibitors of ROR gamma transcriptional activity; Drosophila S2 Gal4-RORgamma UAS-luciferase reporter, 20 h; actives 5.4% (n = 310,000); Potency, µM (titrated, usually from 53.6 µM), for the others: at the top dose activity change, negative = inhibition, actives largely listed as inhibitors; AID 2551, 2010; Nuclear receptor ROR-gamma (Mus musculus), P51450; also: potency is read from the fitted curve at half-maximal effect; nearly all actives have a fitted effect of over 60% in size
Target sequence (P51450 whole entry, looked up, the tested form may be a part): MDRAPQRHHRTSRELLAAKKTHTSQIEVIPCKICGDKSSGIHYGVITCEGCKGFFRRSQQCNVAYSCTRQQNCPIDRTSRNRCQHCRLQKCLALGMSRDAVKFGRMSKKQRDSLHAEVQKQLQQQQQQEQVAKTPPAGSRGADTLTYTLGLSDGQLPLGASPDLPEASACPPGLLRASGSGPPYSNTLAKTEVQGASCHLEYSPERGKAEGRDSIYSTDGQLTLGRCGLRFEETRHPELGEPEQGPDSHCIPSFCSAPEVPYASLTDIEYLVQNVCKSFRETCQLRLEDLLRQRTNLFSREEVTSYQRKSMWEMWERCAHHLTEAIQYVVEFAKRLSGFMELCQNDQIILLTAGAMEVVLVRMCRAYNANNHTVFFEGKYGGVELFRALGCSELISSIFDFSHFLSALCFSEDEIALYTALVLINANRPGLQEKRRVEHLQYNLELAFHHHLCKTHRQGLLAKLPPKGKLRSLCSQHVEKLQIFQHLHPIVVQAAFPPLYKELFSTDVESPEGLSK
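Luminescence from a UAS-regulated Photinus luciferase reporter in stably transfected Drosophila Schneider cells is measured; decreased signal marks ROR gamma inhibition. Fusion expression is induced by 700 uM copper sulfate for 20 hr.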
* = called active by the depositor; ? = inconclusive; . = not tested or not shown; [ ] = dose if it differs, or a comment. Unless noted, calls follow the shape of the dose curve; as a rule, active = well fitted curve in the direction sought with a large enough effect; inconclusive = small, poorly fitted or top-dose-only effect, or another doubt; inactive = no such curve, though single readings can be large; an effect the other way counts as inactive or inconclusive. % is scaled to controls: 0 for no effect and ±100 for the full control effect.

SMILES	TSHR antag	ELG1 repair inh	VP16 counter	Coupling enz	RORgamma inh
Cc1csc(CNC(=O)C2CCC(=O)N(CCCc3ccccc3)C2)n1 (stereo unspecified)	-1.7	6.1%	-3.0%	.	2.0%
CC(C)Cn1nc(C(=O)Nc2cccc(C(=O)NC3CC3)c2)c2ccccc2c1=O	-20.4	16.4µM*	.	.	.
Cc1cc(F)ccc1NC(=O)CCc1c(C)nn(-c2ccc(N3CCCCC3)nn2)c1C	-18.4	3.6%	0.8%	0.7	8.91µM*
COc1ccc(/C(C)=N/Nc2nc3ccccc3nc2C)cc1OC	-2.5	?	?	-1.5	4.47µM*
O=C(c1cnccn1)N1CCC2(CC1)CN(C(c1ccccc1)c1ccccc1)C2	.	.	1.0%	4.4	-4.1%
Cc1cccc2cc(CN(CCCO)C(=O)Nc3ccc(Cl)cc3)c(=O)[nH]c12	-11.7	20.6µM*	-5.8%	1.4	31.7%
Cc1nn(C)c(C(=O)Nc2ccn(Cc3c(F)c(F)cc(F)c3F)n2)c1[N+](=O)[O-]	-0.7	-19.2%	3.0%	5.1	3.5%
O=C(Nc1ccc(-c2nc3ccccc3s2)c(OC(=O)c2ccccc2)c1)c1ccccc1	0.5	?	-20.0%	-2.2	1.26µM*
CC(C)CC(=O)NC(=S)N1CCN(c2ccc([N+](=O)[O-])cc2Cl)CC1	-9.2	?	?	-0.9	3.55µM*
Cc1cccc(Nc2nc(-c3ccc(O)c(O)c3)cs2)n1	-20.1	?	5.62µM*	-6.4	4.47µM*
COc1ccc2c(c1)CCc1c(C(=O)NCCc3ccc(OC)c(OC)c3)noc1-2	-17.8	?	-1.9%[0.365 µM]	-0.7	-12.4%
CCCCN(C(=O)c1c(-c2ccccc2)noc1C)c1c(N)n(CCC)c(=O)[nH]c1=O	.	7.3%	.	.	.
CSCC[C@H](NC(=O)[C@H](CC(C)C)NC(=O)CNC(=O)[C@H](Cc1ccc(O)cc1)NC(=O)[C@H](Cc1ccccc1)NC(=O)[C@H](CCC(N)=O)NC(=O)[C@H](CCC(N)=O)NC(=O)[C@@H]1CCCN1C(=O)[C@H](CCCCN)NC(=O)[C@@H]1CCCN1C(=O)[C@@H](N)CCCN=C(N)N)C(N)=O	.	.	-3.1%	3.8	8.9%
CCCOc1cccc(-c2cc(C(=O)NN)c3ccccc3n2)c1	1.2	-20.0%	?	-4.4	11.2µM*
CCOc1ccc2c(c1)C(N(CCN1CCOCC1)C(=S)Nc1ccccc1OC)CC(C)(C)O2 (stereo unspecified)	0.5	-8.0%	?	-1.9	15.8µM*
COC(=O)/C(=N\Nc1ccccc1)Sc1nnc(-c2ccc(OC)cc2)n1C	-1.9	-1.0%	?	10.7	?
Cc1cc2n(n1)SC(Nc1ccc(F)c(Cl)c1)N2 (stereo unspecified)	-11.2	?	1.12µM*	2.7	0.631µM*
CC(=O)NC(CC(=O)N(Cc1ccccc1)c1cccc(C)c1)c1ccccc1 (stereo unspecified)	-5.1	-4.2%	-8.0%	.	-21.1%
CCC(CO)Oc1cc(NCc2ccccc2F)c2ncn(C(C)C)c2c1 (stereo unspecified)	-13.6	?	.	.	.
S=C(Nc1ccc(Br)cc1)NC1CCCCC1	-15.9	?	17.8µM*	2.5	7.94µM*
Cc1nc(-c2ccccc2)sc1-c1n[nH]c(=S)n1C	4.0	12.1%	-9.7%	3.1	6.6%
CC1(C)CC[C@]2(C(=O)O)C(O)C[C@@]3(C)C(=CCC4[C@@]5(C)CCC(O)C(C)(C)C5CC[C@@]43C)C2C1 (stereo partly specified)	.	.	-28.8%	0.9	1.41µM*
C[C@H]1Cc2c(COc3ccccc3)nc3c(c2CO1)CN(S(=O)(=O)c1ccc(C#N)cc1)CC3	.	.	.	0.6	.
Cc1cc(C)c2cc(CN(Cc3ccco3)C(=O)NCc3ccccc3)c(=O)[nH]c2c1	1.5	8.2µM*	?	-9.1	-19.0%
COc1ccc(N(Cc2ccccc2)C(=O)OC(C)(C)C)c(C(=O)N(C)OC)c1	-16.7	5.7%	.	.	.
SMILES	TSHR antag	ELG1 repair inh	VP16 counter	Coupling enz	RORgamma inh
CCN(CC)C(=O)c1cccc(NC(=O)CC23CC4CC(CC(C4)C2)C3)c1	1.1	-11.5%	3.0%	-0.7	-0.1%
O=C(O)CCNc1cc2ccccc2cc1C(=O)O	2.7	13.1%	-12.4%	-30.4*	-16.4%
COC(=O)c1ccc(OS(=O)(=O)c2ccc(NC(C)=O)cc2)cc1	10.7	-10.2%	?	6.8	?
c1ccc(Cn2c(CN3CCCC3)nc3ccccc32)cc1	-5.1	-2.2%	?	0.2	14.1µM*
O=C(COc1ccc(Cl)cc1Cl)Nc1ccccn1	-2.6	?	2.82µM*	-0.3	-3.2%
O=C(Cc1ccc(S(=O)(=O)N2CCOCC2)s1)Nc1ccc2c(c1)CCC2	-2.3	0.0%	1.0%	0.9	25.7%
Cc1ccc(NC(=O)c2cncc(Br)c2)cc1S(=O)(=O)N(C)C	4.4	?	12.3%	-1.8	44.9%
Cc1cn(-c2ccccc2)c(C)c1/C=N\Nc1nc(N2CCOCC2)nc(N2CCOCC2)n1	1.6	8.2µM*	-1.1%	-0.5	15.3%
Nc1ccccc1C(=O)N1CCc2ccccc21	13.6	?	-1.6%	-2.2	-31.2%
COc1ccc(C(=O)Nc2ccc3c(c2)Cc2ccccc2-3)cc1	-0.8	7.7%	1.8%	.	-23.6%
Cc1ccc(NC(=S)Nc2ccc(F)cc2)cc1C	2.2	?	7.08µM*	0.0	7.08µM*
O=c1[nH]c(NNC(=S)NCc2ccccc2)nc2c1C1(CCCCC1)Cc1ccccc1-2	2.9	-2.9%	2.82µM*	-0.9	2.51µM*
O=C(CSc1nnc(C2CC2)n1C1CC1)c1cc(F)ccc1F	13.6	12.0%	.	.	.
CC12OC1C1(O)CCCC1=CC2=O (stereo unspecified)	14.6	-12.1%	-5.4%	6.4	1.0%
CCSc1ccc2nnc(-c3cccc(F)c3)n2n1	-12.2	20.6µM*	-8.3%	4.1	?
CNC(=S)N/N=C/c1c2ccccc2c(Cl)c2ccccc12	9.4	8.2%	5.01µM*	2.0	4.47µM*
O=C(N/N=C/c1cn(-c2ccccc2)nc1-c1cccs1)c1ccccc1F	-0.1	?	6.31µM*	3.0	5.01µM*
COc1ccccc1C1=CC(=O)C[C@H](c2ccc(Cl)cc2)C1	-3.7	?	.	.	.
[O-]/C(=C(\C(=S)Nc1cccc2ccccc12)[n+]1ccccc1)c1ccc(OC(F)F)cc1	-2.6	?	-4.7%	-40.5*	-41.3%
S=c1[nH]nc(-c2cccs2)n1/N=C/c1cn(-c2ccccc2)nc1-c1ccccc1	12.9	?	-5.5%	0.6	-43.1%
Cc1ccc(/C=N/NC(=O)c2cccc(S(=O)(=O)Nc3ccccc3Cl)c2)o1	-16.0	-9.7%	?	-1.7	12.6µM*
COc1ccc(/C=C2\Sc3ccc(C(=O)N4CCN(Cc5ccccc5)CC4)cc3N(C)C2=O)cc1OC	-18.0	23.1µM*	-7.9%	0.4	38.3%
CC(C)(C)c1csc(NNC(=O)c2ccc(Br)cc2)n1	-9.3	-16.3%	2.82µM*	-0.1	1.26µM*
